According to PubChem BioAssay:
Activity calls are given as the source filed them.

What was measured:
[1] = optical density shifts of acrAB sulA E. coli – strain DRC41, OD650, 48 h, E. coli filamentation inducer project, primary screen (AID 1152); conditions: higher = more signal, called active from +8 up or from −8 down;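 note: E. coli MC1000 strain DRC41 lacking acrAB efflux pump and sulA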
[2] = probe aLefty1 binding on compound microarray – biochemical, small-molecule microarray, 635/667 nm fluorescence, primary screen (AID 1153); conditions: higher = more signal;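 note: score merges spot fluorescence with signal-to-noise ratio from the scanned slide images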
[3] = plasmodial surface anion channel blockers, osmotic lysis – cell-based, P. falciparum Indochina, OD700, 1 h, primary screen (AID 1154); conditions: P. falciparum Indochina infected RBC osmotic lysis, higher = more signal, called active from +8 up or from −8 down
[4] = plasmodial surface anion channel blockers, osmotic lysis – cell-based, P. falciparum Indochina, OD700, 2 h, primary screen (AID 1155);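 note: lysis reports solute entry through the parasite surface anion channel PSAC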; conditions: P. falciparum Indochina infected erythrocytes, higher = more signal, called active from +8 up or from −8 down
[5] = changes in parasitized red cell lysis, either direction – P. falciparum Indochina, OD700, 3 h, PSAC antagonist project, primary screen (AID 1156); conditions: P. falciparum-infected erythrocytes, osmotic lysis, higher = more signal, called active from +8 up or from −8 down
[6] = plasmodial surface anion channel blockers, osmotic lysis – cell-based, P. falciparum Indochina, OD700, 18 h, primary screen (AID 1157); conditions: P. falciparum Indochina infected erythrocytes, osmotic lysis OD700, 18 h; higher = more signal, called active from +8 up or from −8 down
[7] = S6 kinase pathway phospho-S6 level changes – cell-based, A549, cytoblot, luminescence, serum-stimulated, primary screen (AID 1158); conditions: 5 h, higher = more signal;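 note: serum-stimulated A549 lung adenocarcinoma cells; signal is phosphorylated S6 detected by cytoblot immunostaining with HRP secondary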
[8] = molecular target: NADPH oxidase 2 (Homo sapiens) (UniProt P04839); test: compounds shifting NOX2 Amplex Red fluorescence – cell-based, HEK293-NOX2, PMA-stimulated, NOX inhibitor project, primary screen (AID 1159); conditions: 45 min, higher = more signal, called active from +8 up or from −8 down; note: test concentration not given here
[9] = molecular target: NADPH oxidase 4 (Homo sapiens) (UniProt Q9NPH5); test: compounds shifting NOX4 Amplex Red fluorescence – cell-based, HEK293-NOX4, tetracycline-induced, NOX inhibitor project, primary screen (AID 1160); conditions: HEK293-NOX4, Amplex Red H2O2 fluorescence, 45 min; higher = more signal, called active from +8 up or from −8 down
[10] = molecular target: NADPH oxidase 5 (Homo sapiens) (UniProt Q96PH1); test: compounds shifting NOX5 Amplex Red fluorescence – cell-based, HEK293-NOX5, NOX inhibitor project, primary screen (AID 1161); conditions: HEK293-NOX5, ionomycin, 45 min, higher = more signal
Sequence of NADPH oxidase 5 (Homo sapiens) (Q96PH1 whole entry, looked up): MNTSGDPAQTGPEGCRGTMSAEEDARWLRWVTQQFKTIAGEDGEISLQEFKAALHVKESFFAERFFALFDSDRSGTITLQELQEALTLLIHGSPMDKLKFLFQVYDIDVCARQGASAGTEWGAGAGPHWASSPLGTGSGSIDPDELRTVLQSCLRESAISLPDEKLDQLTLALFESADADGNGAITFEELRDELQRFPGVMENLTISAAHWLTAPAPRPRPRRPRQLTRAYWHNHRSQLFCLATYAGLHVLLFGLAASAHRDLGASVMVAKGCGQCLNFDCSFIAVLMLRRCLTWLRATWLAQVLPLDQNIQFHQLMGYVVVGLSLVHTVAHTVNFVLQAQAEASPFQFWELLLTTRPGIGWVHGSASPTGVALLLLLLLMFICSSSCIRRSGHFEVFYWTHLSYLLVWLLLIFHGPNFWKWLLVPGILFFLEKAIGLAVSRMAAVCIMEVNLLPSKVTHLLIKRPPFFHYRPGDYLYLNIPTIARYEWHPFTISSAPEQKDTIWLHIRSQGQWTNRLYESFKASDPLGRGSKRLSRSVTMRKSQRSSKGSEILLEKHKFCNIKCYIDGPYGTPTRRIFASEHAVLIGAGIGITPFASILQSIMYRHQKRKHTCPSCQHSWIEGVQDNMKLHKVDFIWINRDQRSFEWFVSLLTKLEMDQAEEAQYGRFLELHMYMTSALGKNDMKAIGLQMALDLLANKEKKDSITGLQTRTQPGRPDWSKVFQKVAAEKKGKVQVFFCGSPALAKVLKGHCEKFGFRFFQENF

Sequence of NADPH oxidase 2 (Homo sapiens) (P04839 whole entry, looked up): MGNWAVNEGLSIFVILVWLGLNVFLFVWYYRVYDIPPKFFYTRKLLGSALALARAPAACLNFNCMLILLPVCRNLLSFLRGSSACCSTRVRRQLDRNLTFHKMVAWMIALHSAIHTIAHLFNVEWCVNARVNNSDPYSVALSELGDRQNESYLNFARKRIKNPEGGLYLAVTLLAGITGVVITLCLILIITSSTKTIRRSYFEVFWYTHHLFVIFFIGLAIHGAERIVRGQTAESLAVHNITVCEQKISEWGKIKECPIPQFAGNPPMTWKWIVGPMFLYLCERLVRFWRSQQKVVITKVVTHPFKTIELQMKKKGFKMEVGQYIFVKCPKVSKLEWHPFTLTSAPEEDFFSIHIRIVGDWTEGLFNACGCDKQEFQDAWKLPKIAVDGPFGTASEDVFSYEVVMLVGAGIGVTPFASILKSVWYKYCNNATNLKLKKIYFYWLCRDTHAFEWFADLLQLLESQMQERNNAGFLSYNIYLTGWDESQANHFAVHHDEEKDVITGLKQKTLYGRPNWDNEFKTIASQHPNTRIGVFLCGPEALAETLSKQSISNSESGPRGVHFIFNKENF
Sequence of NADPH oxidase 4 (Homo sapiens) (Q9NPH5 whole entry, looked up): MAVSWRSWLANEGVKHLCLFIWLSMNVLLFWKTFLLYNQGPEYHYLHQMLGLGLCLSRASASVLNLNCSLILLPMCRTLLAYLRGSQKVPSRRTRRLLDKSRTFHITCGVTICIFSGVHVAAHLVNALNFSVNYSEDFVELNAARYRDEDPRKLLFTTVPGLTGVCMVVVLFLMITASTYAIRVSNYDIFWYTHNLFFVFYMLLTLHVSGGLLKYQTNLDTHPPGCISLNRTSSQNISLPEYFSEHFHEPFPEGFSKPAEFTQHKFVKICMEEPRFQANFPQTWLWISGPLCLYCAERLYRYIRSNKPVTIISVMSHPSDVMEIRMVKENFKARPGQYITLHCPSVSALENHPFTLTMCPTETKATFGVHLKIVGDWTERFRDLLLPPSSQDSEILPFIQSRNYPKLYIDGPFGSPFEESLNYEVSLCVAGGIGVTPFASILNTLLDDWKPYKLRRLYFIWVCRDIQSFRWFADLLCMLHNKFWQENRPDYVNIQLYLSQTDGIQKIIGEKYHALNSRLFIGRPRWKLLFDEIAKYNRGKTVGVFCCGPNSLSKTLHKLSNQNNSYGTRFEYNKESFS

| Compound | z-score [1] | composite z-score [2] | z-score [3] | z-score [4] | z-score [5] | z-score [6] | z-score [7] | z-score [8] | z-score [9] | z-score [10] |
| --- | --- | --- | --- | --- | --- | --- | --- | --- | --- | --- |
| CC[C@@H]1C=C(C(=O)O)[C@H](c2ccccc2)N1S(=O)(=O)c1ccc(C)cc1 | -1.24 (inactive) | -0.0984 | 1 (inactive) | 0.72 (inactive) | -0.393 (inactive) | 0.512 (inactive) | -0.265 | 0.848 (inactive) | -0.114 (inactive) | -0.978 |
| CS(=O)(=O)CCOC(=O)C1=CC(CCCO)=CC(c2ccc(CN3CCCC3)cc2)N(Cc2sc3ccccc3c2Cl)C=C1C(=O)OCCS(C)(=O)=O (stereo not given) | -0.794 (inactive) | 0.85 | 3.35 (inactive) | 0.586 (inactive) | 0.51 (inactive) | 0.428 (inactive) | -0.261 | 0.44 (inactive) | -0.567 (inactive) | -0.719 |
| C=C[C@@H](OC)[C@H](OC(=O)Nc1ccc(OC)cc1)c1ccc(O)c(F)c1 | 0.308 (inactive) | 0.0774 | 3.98 (inactive) | 0.517 (inactive) | 0.241 (inactive) | 0.475 (inactive) | -0.012 | -1.79 (inactive) | 0.787 (inactive) | 3.63 |
| COc1ccc([Si](C)(C)[C@H]2[C@H](CC(=O)N3Cc4ccccc4C[C@H]3CO)O[C@@]3(C(=O)N(Cc4ccc(N5CCOC5=O)cc4)c4ccccc43)[C@@H]2C)cc1 | -0.742 (inactive) | -0.0611 | 8.34 (active) | 1.85 (inactive) | 0.863 (inactive) | 0.82 (inactive) | 0.718 | -0.659 (inactive) | 0.611 (inactive) | -0.344 |
| [N-]=[N+]=NCc1ccccc1[C@@H]1OC(c2ccc(OCCCO)cc2)=N[C@]1(CCS(=O)(=O)c1ccccc1)C(=O)O | -0.0791 (inactive) | 0.186 | 18.8 (active) | 4.31 (inactive) | 0.296 (inactive) | 0.716 (inactive) | -0.0381 | 1.19 (inactive) | 1.33 (inactive) | 2.11 |
| NC(=O)NCC#Cc1ccc2c(c1)[C@]1(C(=O)N2)[C@H](c2ccccc2OCCO)N2[C@H](c3ccccc3)[C@H](c3ccccc3)OC(=O)[C@H]2[C@@H]1C(=O)NC[C@H](O)c1ccccc1 | 2.83 (inactive) | -0.103 | 0.925 (inactive) | -0.918 (inactive) | -0.313 (inactive) | -1.54 (inactive) | 2.83 | 1.74 (inactive) | 0.869 (inactive) | 0.062 |
| CC1CC/C=C\[C@H]2OC34C=CCN(Cc5ccccc5)C(=O)[C@H]3N(C(CO)C(C)C)C(=O)[C@@H]4C2C(=O)O1 (stereo not given in full) | 0.084 (inactive) | -0.149 | 1.42 (inactive) | 0.667 (inactive) | 0.97 (inactive) | 0.304 (inactive) | -0.529 | 1.84 (inactive) | 0.983 (inactive) | 2.21 |
| C=CCNC(=O)[C@@H]1[C@H]2C(=O)O[C@H](c3ccccc3)[C@H](c3ccccc3)N2[C@H](c2ccccc2OCCO)[C@@]12C(=O)Nc1ccc(C#CCCO)cc12 | -2.32 (inactive) | -0.674 | 5.68 (inactive) | 1.15 (inactive) | 0.206 (inactive) | 0.778 (inactive) | 0.0309 | 0.734 (inactive) | 0.627 (inactive) | 0.849 |
| Cc1ccccc1C(O)C1C=CC2C(=O)NC(=O)C2N1Nc1ccccn1 (stereo not given) | -0.908 (inactive) | -0.229 | 0.408 (inactive) | 0.608 (inactive) | -0.0205 (inactive) | 0.68 (inactive) | -1.01 | -0.444 (inactive) | -2.62 (inactive) | -1.27 |
| O=C(NCCN1CCOCC1)[C@@H]1c2ccccc2C(=O)N(Cc2ccccc2Cl)[C@H]1c1ccc(CO)cc1 | 0.446 (inactive) | 0.121 | 4.63 (inactive) | 0.466 (inactive) | 0.297 (inactive) | 0.306 (inactive) | -0.467 | -0.112 (inactive) | 0.34 (inactive) | -0.371 |
| COCC(=C=CC[C@H](O)c1ccc(OCCO)cc1)CCO | 0.367 (inactive) | 0.0774 | 9.25 (active) | 1.02 (inactive) | 0.934 (inactive) | 0.381 (inactive) | -0.439 | 1.03 (inactive) | 0.57 (inactive) | -0.704 |
| COc1ccc([Si](C)(C)[C@H]2[C@H](CC(=O)N(CCO)Cc3ccccc3)O[C@@]3(C(=O)N(C)c4c(Br)cc(C)cc43)[C@@H]2C)cc1 | -0.0939 (inactive) | 0.0774 | 18.4 (active) | 3.21 (inactive) | 0.0319 (inactive) | 1.11 (inactive) | 1.83 | -2.5 (inactive) | -0.577 (inactive) | -0.876 |
| COCCOC(=O)N1C(=O)[C@@]2(c3ccccc31)[C@H](c1ccc(O)cc1)N1[C@H](c3ccccc3)[C@H](c3ccccc3)OC(=O)[C@H]1[C@@H]2C(=O)N1CCN(c2ncccn2)CC1 | 0.381 (inactive) | 0.412 | 1.4 (inactive) | 0.622 (inactive) | 0.113 (inactive) | 0.431 (inactive) | 0.174 | 0.964 (inactive) | 0.386 (inactive) | 1.08 |
| Cc1ccc(S[C@]2(C(=O)NCC(F)(F)F)CC(=O)N(Cc3cc(C(F)(F)F)cc(C(F)(F)F)c3)[C@@H]2c2ccc(CO)cc2I)cc1 | 0.168 (inactive) | -0.563 | 1.71 (inactive) | -0.0111 (inactive) | 1.12 (inactive) | 0.449 (inactive) | 0.837 | 1.63 (inactive) | -2.46 (inactive) | -1.28 |
| C=CCNC(=O)[C@H]1[C@@H]2C(=O)O[C@@H](c3ccccc3)[C@@H](c3ccccc3)N2[C@@H](c2ccccc2OCCO)[C@]12C(=O)N(C(=O)OCCOC)c1ccc(C#CC3(O)CCCCCC3)cc12 | 1.49 (inactive) | 0.25 | 1.58 (inactive) | 0.166 (inactive) | -0.236 (inactive) | -1.57 (inactive) | 2.01 | 1.52 (inactive) | 1.07 (inactive) | 0.729 |
| CS(=O)(=O)CCOC(=O)C1=CC(c2ccc(CO)cc2)=CC(C2CC2)N(Cc2sc3ccccc3c2Cl)C=C1C(=O)OCCS(C)(=O)=O (stereo not given) | -3.12 (inactive) | 0.141 | 13.8 (active) | 3.35 (inactive) | 0.239 (inactive) | 1.39 (inactive) | 0.044 | 0.932 (inactive) | 0.186 (inactive) | -0.935 |
| CN(C)CCCCCCNC(=O)[C@@H]1C[C@@H]2C(=O)N3CCC[C@H]3C(=O)N2[C@@H]1c1cccc(OCCO)c1 | -0.305 (inactive) | 0.0231 | 3.6 (inactive) | 0.456 (inactive) | 0.77 (inactive) | 0.448 (inactive) | -0.701 | 1.03 (inactive) | -0.884 (inactive) | 0.837 |
| CCOC(=O)C[C@H]1[C@H](OC(=O)Cc2ccc3c(c2)OCO3)[C@@H](NC(=O)C2CCCCC2)c2cc(OCCCO)ccc2N1C(=O)c1ccccc1 | 2.81 (inactive) | -0.06 | 1.27 (inactive) | 0.569 (inactive) | -0.481 (inactive) | 0.0872 (inactive) | 0.524 | -0.233 (inactive) | 0.636 (inactive) | -0.206 |
| CCN(CC)c1ccc(N2CC=CC34O[C@@H]5/C=C\CCCOC(=O)C5[C@H]3C(=O)N(C(C)CO)[C@@H]4C2=O)cc1 (stereo not given in full) | 1.56 (inactive) | -0.0814 | 0.733 (inactive) | -0.264 (inactive) | 1.33 (inactive) | -0.306 (inactive) | 0.0073 | 0.275 (inactive) | -0.0723 (inactive) | 0.83 |
| C=C(/C(=C/C[C@H](OC(=O)c1ccncc1)c1ccc(CO)o1)c1cnc2ccccc2c1)C(C)C | -0.833 (inactive) | 0.0844 | 6.75 (inactive) | 1.37 (inactive) | 1.47 (inactive) | 0.528 (inactive) | -0.702 | 1.42 (inactive) | 0.0654 (inactive) | -0.415 |
| [N-]=[N+]=Nc1ccccc1[C@@H]1OC(c2ccc(OCCCO)cc2)=N[C@]1(Cc1ccccc1)C(=O)N1CCCCC1 | 0.227 (inactive) | 0.282 | 32.6 (active) | 32.7 (active) | 3.01 (inactive) | 4 (inactive) | 0.328 | -1.43 (inactive) | -0.743 (inactive) | -1.77 |
| COc1ccc([Si](C)(C)[C@H]2[C@H](CC(=O)N3CCC[C@H]3CO)O[C@@]3(C(=O)N(Cc4ccc(N5CCOC5=O)cc4)c4ccccc43)[C@@H]2C)cc1 | 0.397 (inactive) | 0.298 | 9.5 (active) | 1.8 (inactive) | 0.088 (inactive) | 0.746 (inactive) | 0.0491 | 1.94 (inactive) | -0.0662 (inactive) | 3.78 |
